Records with an inconclusive call do not appear. Active and inactive are the calls of the source. Calls come from the whole dose curve; as a rule, active = well fitted curve in the direction sought with a large enough effect; inconclusive = small, poorly fitted or top-dose-only effect, or another doubt; inactive = no such curve, though single readings can be large or run the other way.

In this assay the target is Glyceraldehyde-3-phosphate dehydrogenase (Oryctolagus cuniculus) (UniProt P46406). The experiment in a line: Extended Characterization of HPGD Inhibitors: Counterscreen Against rGAPDH. Conditions: rabbit GAPDH/diaphorase coupled resazurin fluorescence; series mostly up to 57.1 µM. The method, then: The central role of HPGD is to inactivate prostaglandins such as prostaglandin E2 (PGE2) or prostaglandin D2 (PGD2). These prostaglandins are involved in a number of processes, including inflammation, differentiation, and cellular signaling, which makes HPGD an important target for pharmacological intervention. The counterscreen for non-specific dehydrogenase activity was conducted using a rabbit glyceraldehyde-3-phosphate dehydrogenase (rGAPDH; Sigma Aldrich, St. Louis, MO) coupled assay system. In this assay, the rGAPDH-catalyzed conversion of NAD+ to NADH is coupled downstream to an additional enzyme, diaphorase (Sigma Aldrich, St. Louis, MO), which reduces the non-fluorescent molecule, resazurin, to a red fluorescent product, resorufin, in an NADH-dependent fashion. Thus, rGAPDH activity leads to an increase in fluorescence at 598 nm, and inhibitors of the reaction lead to a decrease in resorufin production and a subsequent decrease in fluorescence. The change in fluorescence between 0 and 30 minutes was measured, and data were normalized to control columns representing maximum signal (all components) and background (no rGAPDH). The buffer consisted of 100mM triethanolamine, pH 7.6, 5mM MgCl2 and 0.01% Tween-20, and the assay was run in black, solid-bottom, non-tissue culture-treated Greiner plates. NIH Chemical Genomics Center [NCGC] NIH Molecular Libraries Probe Centers Network [MLPCN] MLPCN Grant: MH084681 Assay Submitter (PI): Structural Genomics Consortium
Sequence of Glyceraldehyde-3-phosphate dehydrogenase (Oryctolagus cuniculus) (P46406 whole entry, looked up): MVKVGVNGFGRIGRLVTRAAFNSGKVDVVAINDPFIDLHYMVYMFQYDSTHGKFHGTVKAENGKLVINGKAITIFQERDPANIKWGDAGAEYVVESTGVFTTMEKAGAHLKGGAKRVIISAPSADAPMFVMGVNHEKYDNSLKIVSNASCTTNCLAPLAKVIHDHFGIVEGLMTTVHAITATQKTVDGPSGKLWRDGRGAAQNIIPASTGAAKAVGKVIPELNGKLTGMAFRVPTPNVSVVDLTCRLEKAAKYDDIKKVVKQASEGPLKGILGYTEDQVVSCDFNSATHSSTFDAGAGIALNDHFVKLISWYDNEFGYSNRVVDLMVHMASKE
3 uL of substrate buffer (final conc: 2 mM G3P, 1 mM NAD+, 0.1 mM resazurin, 0.1 mg/mL diaphorase) are added to the 1536-well plate before 23 nL of compound library is pinned into the well. Then, 1 uL of rGAPDH or 0x control (final conc: 2 nM and buffer only, resp.) are added and plate is immediate read for fluorescence on the ViewLux; ex 525, em 598, 1 second exposure, Bodipy Mirror), incubated for 30 at RT before a final read on the ViewLux with the same settings.
On the technique in general: The purpose of a counterscreen is to sort out artefacts and off-target activity.
`Cc1cc(-c2nnc3n2CCCCC3)c(C)n1-c1cccc(Cl)c1`: the compound was classed as inactive.

On to `O=C(c1ccc2c(c1)ncn2-c1cccc(Cl)c1)N1CCCCC1`, for which the outcome was inactive.

With `Cc1cc(-c2nnc3n2CCCCC3)c(C)n1-c1cccc(C(F)(F)F)c1`, the outcome was inactive.

On to `Cc1cccc(-n2cnc3cc(C(=O)N4CCCC(C(F)(F)F)C4)ccc32)c1` (centres undefined), for which the call was inactive.

As to `O=C(c1ccc2c(c1)ncn2-c1cccc(C(F)(F)F)c1)N1CCCCC1`, the compound was called inactive.

For the compound `Cc1cc(-c2nnc3n2CCCCC3)c(C)n1-c1ccc(Cl)c(Cl)c1`, the outcome was inactive.

Take `Cc1cccc(-n2cnc3cc(C(=O)N4CCCC(C)(C)C4)ccc32)c1`: the call was inactive.

Consider `COc1ccc(-n2cnc3cc(C(=O)N4CCCCC4)ccc32)cc1`, for which the compound was classed as inactive.

For the compound `Cc1ccc(-n2c(C)cc(-c3nnc4n3CCCCC4)c2C)cc1`, the result was inactive.

These data come from PubChem BioAssay AID743193 (National Center for Advancing Translational Sciences (NCATS), 2013).
